# Laboratory results as given in ChEMBL document CHEMBL3988442, “University of Dundee, Small-Polar-MMV Screening Library” (2021).
# Among all 48,000 compounds or so, about 13,000 (27%) showed an effect of 50% or more. The list shows a part of the results.
# Test system: Wolbachia pipientis
# Experiment: Anti-Wolbachia Cell-Based Screen
# Type: functional
# Design: scale not given: in the data most compounds retested in dose-response had high values
# Conditions: 5 µM
row,SMILES,Percent Effect [%]
1,Cc1ccc(N2CCCC(c3[nH]ncc3Cc3ccccc3)C2)nn1 (stereo not given),26.61
2,CCn1cnnc1CNC(=O)N1CCN(c2ccccc2O)CC1,92.65
3,O=C1CCCC2(CCN(C(=O)c3cnccn3)CC2)N1,-3.096
4,CC1c2ncc(COCC3CCOCC3)n2CCN1C(=O)c1ccoc1 (stereo not given),2.746
5,Cc1nc2n(n1)CC(NCC(=O)NCCC1=CCCCC1)CC2 (stereo not given),18.92
6,CC(C)c1noc(CS(=O)(=O)CC(=O)NCc2cccs2)n1,-1.009
7,Cc1ccc(NC2CCN(C(=O)CCc3ccncc3)CC2)nn1,118.5
8,CNC(=O)C1CN(c2ncccn2)CCN1Cc1ccccc1 (stereo not given),91.24
9,CS(=O)(=O)N1CCCC12CCCN(S(=O)(=O)c1ccc(F)c(F)c1)C2 (stereo not given),90.35
10,CS(=O)(=O)N[C@@H]1CCN(Cc2cccs2)[C@H]1Cc1cccnc1,-19.82
11,CC(C)c1n[nH]c(C(=O)Nc2cc[nH]n2)c1Br,-7.047
12,Cc1cc(Nc2cnccn2)cc(C2CCCNC2)n1 (stereo not given),90.08
13,Cc1nc(O)cc(C2CCN(C(=O)CN(C)c3ccccc3)CC2)n1,-2.835
14,Cc1cc(-c2ccccc2)nc(C2CCCN2S(C)(=O)=O)n1 (stereo not given),91.07
15,O=C(c1cc2c(s1)CCC2)N1CCC(c2ccncc2)CC1,202.7
16,COc1ccc(C2CCCN2C(=O)CCNc2ncccn2)cc1 (stereo not given),1.66
17,Cc1nnc(NC(=O)NCc2ccc(F)cc2)s1,93.84
18,CC(C)Cc1ccc(S(=O)(=O)NCCCN2CCNC(=O)C2)cc1,7.437
19,Cc1cc(N2CCC3(CCC(=O)N(CCO)C3)CC2)nc(N(C)C)n1,21.48
20,CNc1cnc(CC2COCCN(Cc3cccc(C)n3)C2)cn1 (stereo not given),107
21,Cc1noc(C)c1CN1CCn2cc(CN3CCCCC3)nc2C1.O=C(O)C(F)(F)F,100
22,COCCN1CCCC2(CCN(c3nc(C)nc4ccsc34)C2)C1=O (stereo not given),-7.564

row,SMILES,Percent Effect [%]
1,Cc1ccnc(C2CN(Cc3cnn(-c4ccccc4C(=O)O)c3)C2)n1,148.5
2,CC(C)c1ccc(O)c(C(=O)N2CCN(Cc3cscn3)CC2)c1,-2.44
3,CCc1nnc2n1CCN(c1nc(C)cc(N(C)C)n1)C2,1.842
4,O=C(NC1CC1)[C@H]1CC[C@@H]2[C@@H](CCN2Cc2ccsc2)O1,-0.273
5,O=C(O)C(F)(F)F.O=C1CC[C@H]2[C@H](CCN2c2ncc(F)cn2)N1c1ccccc1,111.8
6,CC[C@H](C)Nc1nccc(-c2cnc3sc(C)c(C)n3c2=O)n1,-3.163
7,COc1ccc(C(CC(=O)NCc2n[nH]c(N)n2)c2ccccc2)cc1 (stereo not given),-21.33
8,COC[C@H]1CCC[C@]12CN(CCc1ccccc1)CCO2.O=C(O)C(F)(F)F,30.11
9,CCNC(=O)CN1CCOC(c2ccccc2C(F)(F)F)C1 (stereo not given),-9.523
10,Cc1ncccc1CNCC1CCN(CC(O)c2ccccc2)CC1 (stereo not given),6.479
11,CC[C@@H](c1ccccc1)n1c(C2CC2)n[nH]c1=O,115.6
12,CC(C)c1noc(CCNC(=O)C2COc3ccccc3C2)n1 (stereo not given),-14.38
13,Cn1ncc2c(NCCC34CCCN3CCC4)nc(C3CCCC3)nc21,4.055
14,Cc1cccc(C(=O)N2CCCN(Cc3cscn3)CC2)c1,101.4
15,CCn1cc(CN(C)C(=O)C(c2ccccc2C)N(C)C)cn1 (stereo not given),1.037
16,CCCNC(=O)N1CCc2ccc(S(=O)(=O)N3CCN(C)CC3)cc2C1,-8.252
17,Cc1ccc(S(=O)(=O)NC(=O)C2(c3ccccc3)CCC2)c(C)c1,104.1
18,COC1CCN(C(=O)Cc2csc(-c3ncccn3)n2)CC1,-12.9
19,Cc1nc(CN2C[C@@H]3COC[C@]3(COCC(=O)N(C)C)C2)cs1.O=C(O)C(F)(F)F,99.96
20,CCOCC(O)CN1CCN(C(=O)c2ccsc2)CC1 (stereo not given),-6.282
21,CC(C)c1noc(Cn2ncc3ccccc3c2=O)n1,-9.946
22,CC(C)(C)CN1CCC(c2nnc(Cn3ccnc3)n2C2CC2)CC1,-15.12

row,SMILES,Percent Effect [%]
1,CC[C@@]1(O)CCN(Cc2cc(C3CCCCC3)no2)C[C@H]1O,5.851
2,O=C(c1ccncc1)N1CCc2ncnc(C3CCOC3)c2CC1 (stereo not given),1.428
3,COc1ccc(S(=O)(=O)NCCCc2ccc(N(C)C)cc2)cc1F,8.354
4,Cc1ccc(CN2CC[C@H]3[C@H](CO[C@H]3CN(C)C)C2)o1.O=C(O)C(F)(F)F.O=C(O)C(F)(F)F,-5.785
5,O=C(CCc1ccccc1)NCC1CCN(Cc2cccs2)CC1,102.9
6,Cc1nc2cc(C(=O)N3C[C@@H](C(=O)O)[C@H](C4CC4)C3)ccc2[nH]1,-4.344
7,CCC(NC(=O)c1cccc2[nH]ccc12)C(=O)N1CCOCC1 (stereo not given),-2.082
8,CCCN(Cc1cccnc1)Cc1ccc(C2CCCCO2)o1 (stereo not given),8.313
9,O=C(c1ccncc1)N1CCC(Cc2cnc3[nH]ccc3c2)CC1,127.1
10,O=C(Nc1cccc(C(F)(F)F)c1)C1CC(=O)N(Cc2ccccn2)C1 (stereo not given),6.876
11,Cc1cc(C)n(C2CN(CC(O)Cn3cccn3)C2)n1 (stereo not given),-3.488
12,COc1ccc(Cl)cc1CS(=O)(=O)Cc1cc(C)on1,6.419
13,CN(C)C(=O)COCc1cncc2c1CCN(Cc1ccccc1)C2.O=C(O)C(F)(F)F.O=C(O)C(F)(F)F,-0.7445
14,CN(C(=O)c1cnc(N2CCOCC2)nc1)C1Cc2ccccc2C1,-2.733
15,Cc1nc(-c2ccccc2)c(C(=O)N2CCC3(CC(=O)NC3=O)C2)s1 (stereo not given),-0.3979
16,CNS(=O)(=O)c1csc(C(=O)N(C)Cc2ccccc2C)c1,-9.289
17,CN1CCCN(CCCNC2CCc3cc4c(cc32)OCCO4)CC1 (stereo not given),-2.164
18,O=C(O)C(F)(F)F.O=C(c1ccccn1)N1CCOC2(COCCN(Cc3cc[nH]n3)C2)C1 (stereo not given),-2.383
19,CCCc1n[nH]cc1C(=O)N1CCC(c2nccn2CCOC)CC1,-3.808
20,O=C(COCC1CCCCO1)N1CCN(Cc2ccccc2F)C(=O)C1 (stereo not given),-11.31
21,CNC(=O)CCCNCc1c(C(C)C)nn(C)c1N(C)C,-0.6366
